Bioassay records from PubChem.
The full list was thinned out, with hits kept by preference.
Pf apPOL block = Pf-apPOL inhibitors, biochemical, fluorescence. Plasmodium falciparum apicoplast DNA polymerase (apPOL). Recombinant Pf-apPOL, molecular beacon fluorescence, 1.5 h. inhibition, % at 10 µM. hit rate 0.25% among 210,000
mHTT CaM bind = mutant huntingtin-calmodulin interaction inhibitors – biochemical, AlphaScreen, primary screen; P42858; AlphaScreen His-mHTT/GST-CaM binding, luminescence; inhibition, % at 15 µM; hit rate 3.6% among 190,000; AID 1671202, 2021;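 further: 0% = both proteins with DMSO and 100% = one protein alone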
* marks the source's active call; other numbers are inactive results; . = not tested or not shown. No stated cut-off is given here; in the data, active means inhibition above about 50%; inactive means the rest.

SMILES | Pf apPOL block | mHTT CaM bind
Cc1cc(C)n(-c2nc(C)nc(N)n2)n1 | 7 | 1
Cn1nc(-c2nc(-c3ccccc3)no2)c2c1CCN(C(=O)c1ccccc1Cl)C2 | 0 | 2
Cc1c(Cl)cccc1N1CCC(C(=O)NCc2ccc3c(c2)OCO3)C1=O (stereo not drawn) | -3 | 4
CC(=O)Nc1nc(C)c(-c2csc(Nc3ccc(C(=O)O)cc3)n2)s1 | -7 | 5
Cc1ccc(-c2nc(C(=O)NCCc3ccccc3)cs2)n1C | 1 | 99*
O=C(Nc1ccc(N2CCOCC2)c(Cl)c1)c1ccc(Cl)cc1[N+](=O)[O-] | -1 | 2
Oc1cccc2ccc(/C=C/c3ccc(F)cc3)nc12 | -3 | 34
Cc1cccc2c(=O)n(C)c(CCC(=O)NCc3ccc(Br)cc3)nc12 | -1 | -3
CCOC(=O)[C@@H](C)N(C(=O)OC(C)(C)C)S(=O)(=O)N(Cc1ccccc1)[C@@H](C(=O)OC)C(C)C | -4 | -14
CCN1C(=O)/C(=C2\C=Cc3ccccc3N2CC)SC1=Nc1ccccc1 | -2 | 97*
COc1ccc(OC)c(NC(=O)c2c(NCc3cccc(F)c3)sc3c2CCC3)c1 | -16 | 73*
COc1ccc2c(c1)NC(C)(C)C=C2C | . | 18
O=C(NCCNC(=O)c1ccc(F)c(F)c1)c1ccc(NC(=O)c2ccc(F)cc2)cc1 | 38 | 69*
CCOc1ccc(C(=O)N2CCc3c(c(C(=O)NCc4ccccc4)nn3C)C2)cc1 | -11 | -17
Cn1nc(C(=O)NCc2ccccc2)c2c1CCN(C(=O)c1ccccc1F)C2 | -5 | 53*
O=C(CN1CCCCC1)N1N=C(c2ccccc2)CC1c1ccc2c(c1)OCO2 (stereo not drawn) | -3 | 29
CC(NCC(O)COCCOc1ccc(F)cc1)c1ccccc1 (stereo not drawn) | 9 | -10
Cc1ccc(-c2csc(=Nc3ccc(F)cc3)n2CCO)cc1 | 0 | 63*
COc1ccc(-c2ncc(NC(=O)C(C)C)cn2)cc1 | 0 | -3
COc1ccc(-c2nc3cccnc3n2C2CCN(S(=O)(=O)Cc3ccccc3)C2)cc1 (stereo not drawn) | -1 | 50
COc1ccc(OC)c(Nc2nc(-c3c(C)nc4ncccn34)cs2)c1 | -7 | 82*
Cc1ccc(C(=O)N2CCCC(COc3ccc(C(=O)N4CCCC4)cc3)C2)cc1C (stereo not drawn) | -2 | 19
Cn1c(=O)n(C)c2cc(/C=C(\C#N)c3nc4ncc(Br)cc4[nH]3)ccc21 | 6 | 10
O=C(NCc1cccs1)C(=O)Nc1c2c(nn1-c1cccc(Cl)c1)CSC2 | -5 | 69*
CC(=O)Nc1ccc(S(=O)(=O)Nc2ccc(Oc3ccccc3)cc2)cc1 | -22 | 87*
SMILES | Pf apPOL block | mHTT CaM bind
O=C1c2sc3nncc(=O)n3c2C(=O)N1c1ccccc1 | . | 2
CC(C)Cc1ccc(S(=O)(=O)n2cc([N+](=O)[O-])cn2)cc1 | -3 | 100*
O=C(CCC(=O)N1CCN(Cc2csc(-c3ccccc3)n2)CC1)c1ccccc1 | -9 | 20
COc1ccc(Nc2nccc(C3CCCN(C(=O)c4ccc(C#N)cc4)C3)n2)cc1 (stereo not drawn) | -5 | 12
COc1ccc2[nH]cc(CCN3CC(C(=O)Nc4ccc(Cl)cc4)CC3=O)c2c1 (stereo not drawn) | -3 | 40
Cc1cccc(CNC(=O)c2nn(C)c3c2CN(C(=O)c2ccccc2F)CC3)c1 | -7 | 43
CCOC(=O)c1sc(S(C)=NS(=O)(=O)c2ccccc2)c2c1CCC=C2 (stereo not drawn) | 0 | .
COc1cc2c(cc1OC)CN(Cc1ccc(Cl)c(Cl)c1)CC2 | -1 | 55*
COc1ccc(OC)c(/C=C2/N=C(c3ccc(Cl)cc3Cl)OC2=O)c1 | -4 | -3
O=[N+]([O-])c1ccc(N2CCN(CCO)CC2)cc1Sc1nnnn1-c1ccccc1 | -2 | 30
O=C1OCCN1C(=O)[C@H]1[C@H](c2ccc([N+](=O)[O-])cc2)C(c2cccc(Cl)c2)=NN1c1ccccc1 | -1 | 55*
COc1ccc(CNC(=O)c2c(C)noc2-c2ccccc2C)cc1 | -1 | -2
CCOc1ccc(/C=C2/C(=O)ON=C2C)cc1Cl | 6 | 67*
COc1ccc(-c2ccc(CCC(=O)O)n2-c2ccc(OC)cc2OC)cc1 | -3 | 49
Cn1nc(COCc2ccccc2F)c2c1CCN(C(=O)Nc1ccc(F)cc1F)C2 | -1 | -4
C=CCn1c2ccccc2c2nnc(SCC(=O)Nc3sc4c(c3C#N)CCCC4)nc21 | 0 | 3
COc1ccccc1C1N(c2cc(Cl)ccc2OC)C(=O)C2CCCN21 (stereo not drawn) | -2 | 1
COc1cc(NC(=O)Cc2ccc(OC)c(OC)c2)cc(OC)c1 | -6 | -5
O=C(NCc1cccnc1-c1ccc(F)cc1)c1ccc(F)cc1F | -2 | -10
CC1=NN(C(=O)c2cccc(O)c2)C(O)(c2ccc(Br)cc2)C1 (stereo not drawn) | 0 | 42
Cc1cc(OCC(=O)Nc2ccccc2C)nc(N2CCCC(C)C2)n1 (stereo not drawn) | 1 | -6
O=C1c2ccccc2C(=O)c2c1oc1c3c(ccc21)OCN(CCc1ccccc1)C3 | -4 | 61*
O=C(c1cccnc1)N1CCN(c2ccc([N+](=O)[O-])cc2)CC1 | 0 | -1
COc1ccccc1CNc1ccc(-c2nc(-c3cccc(F)c3)no2)cn1 | -3 | -11
CCCNc1cc(N2CCCC(CCC(=O)NCCC(C)C)C2)ncn1 (stereo not drawn) | -5 | 5
SMILES | Pf apPOL block | mHTT CaM bind
CCOc1ccc(/C=C2\SC(N3CCC(C)CC3)=NC2=O)cc1 | -1 | 3
COCC(=O)Nc1ccc(Nc2ccc(-n3cccn3)nn2)cc1 | -2 | 99*
O=C(CC1c2ccccc2C=C(c2ccsc2)N1c1ccc(-c2cccnc2)cc1)C1CC1 (stereo not drawn) | -6 | 84*
COc1cc(OC)c(OC)cc1CN1CCc2nc(N3CCN(C)CC3)ncc2C1 | -3 | 27
CC1(C)C(C=C(Cl)Cl)C1C(=O)Nc1ccccc1[N+](=O)[O-] (stereo not drawn) | -3 | 56*
C=C(C)CC1N(c2ccc(F)cc2)C(=O)C2C(C(=O)O)C3C=CC21O3 (stereo not drawn) | -8 | 1
COc1ccc(C2=NN(C(=O)CN(C)C(C)=O)C(c3ccc(Cl)cc3)C2)cc1 (stereo not drawn) | -10 | 35
CCC(=O)NC(c1cccs1)c1cc([N+](=O)[O-])c2cccnc2c1O (stereo not drawn) | -5 | 100*
Cc1nc2nc(SCC(=O)N3CCC(C)CC3)nn2c(C)c1Cc1ccc(Cl)cc1 | -4 | 52*
Cc1ccc(NC(=O)c2ncn(-c3ccc(C)cc3)n2)cc1 | -7 | -4
Cc1cc(S(=O)(=O)NNc2ncnc3cc(C(C)(C)C)sc23)c(C)cc1Cl | -4 | .
CCOc1ccccc1NC(=O)c1cc(OC)c(OC)cc1[N+](=O)[O-] | -2 | 0
Cc1c(C)c(C)c(NC(=O)C=CC(=O)O)c(NC(=O)C=CC(=O)O)c1C | 9 | .
CCc1ccccc1NC(=O)c1ccc(OC)cc1 | 0 | -7
CCN1CCN(c2ncc3c(n2)CCN(Cc2ccccc2)C3)CC1 | -5 | 55*
O=S(=O)(c1ccc(Br)s1)N1CCc2ccccc21 | -9 | -52
Cn1c(N2CCCC(C(=O)NCc3ccccc3)C2)cc(=O)n(C)c1=O (stereo not drawn) | 8 | -7
OC(CN1CCNCC1)Cn1c2ccccc2c2ccccc21 (stereo not drawn) | 3 | 1
CCOc1ccc(/C=C2\SC(=NS(=O)(=O)c3ccc(C)cc3)NC2=O)cc1 | -3 | 51*
COc1cc([N+](=O)[O-])ccc1NC(=O)C(Cl)Cl | 11 | -2
Cc1ccc(C(=O)N2CCC(c3nc(C(=O)N(C)C)c(C)o3)CC2)c(C)c1 | -2 | -4
